The text below walks through data of ChEMBL document CHEMBL1201862, “PubChem BioAssay data set” (2004).

Each structure is given as a SMILES string. Out of some 310,000 compounds screened, about 11,000 (3.5%) were called active. About 8% were inconclusive and are not listed. This is one part of a sample in which actives are shown more often than they occur. The calls are words filed in the database; no cut-off is given here.

This test deals with Nuclear receptor ROR-gamma (Mus musculus) (UniProt P51450). In words: VP16 counterscreen qHTS for inhibitors of ROR gamma transcriptional activity. The test is classed as functional. Background: The purpose of a counterscreen is to sort out artefacts and off-target activity.
Sequence of Nuclear receptor ROR-gamma (Mus musculus) (P51450 whole entry): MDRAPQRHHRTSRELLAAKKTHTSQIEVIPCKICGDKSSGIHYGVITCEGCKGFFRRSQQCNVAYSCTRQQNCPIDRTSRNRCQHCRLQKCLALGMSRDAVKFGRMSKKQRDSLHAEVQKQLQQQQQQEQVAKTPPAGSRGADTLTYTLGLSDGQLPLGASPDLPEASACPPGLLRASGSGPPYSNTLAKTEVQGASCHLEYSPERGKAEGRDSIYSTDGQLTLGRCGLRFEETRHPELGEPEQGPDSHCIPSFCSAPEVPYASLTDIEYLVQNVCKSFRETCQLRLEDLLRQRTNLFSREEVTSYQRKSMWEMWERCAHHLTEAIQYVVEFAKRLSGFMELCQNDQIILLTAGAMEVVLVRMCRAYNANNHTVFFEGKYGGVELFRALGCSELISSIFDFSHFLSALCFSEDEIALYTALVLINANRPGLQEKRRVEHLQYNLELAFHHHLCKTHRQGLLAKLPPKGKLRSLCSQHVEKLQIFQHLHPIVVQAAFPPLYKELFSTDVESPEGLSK
With `COc1cccc2sc(Nc3nc(-c4ccccn4)cs3)nc12`, the Potency was 355 µM (active).

Consider `O=C(NC1CCCCCCC1)C1CCN(c2nc3ccccc3o2)CC1`, for which the Potency is 631 µM (active). Consider `Cc1ccc(-n2c(C)cc(C(=O)COC(=O)c3cccnc3O)c2C)cc1`, for which the Potency was 224 µM (active). Under `O=C(N/N=C(\c1ccccc1)c1cccnc1)c1cccc(F)c1` stands 891 µM (active); under `O=C(Oc1c(Cl)cc(Cl)c2cccnc12)c1cccc([N+](=O)[O-])c1`, 200 µM (active).
